Source: PubChem BioAssay
Calls of active or inactive are those of the source.

Tested on: XIP peptide (Xip251-270) binding
Assay: small-molecule binders of XIP peptide, primary screen, biochemical, small-molecule microarray, fluorescence 635/667 nm, 0.1 µg/mL protein (AID 1182)
Conditions: fluorescent protein binding, 635 nm, higher = more signal, called active from +8 up or from −8 down

Row | SMILES | composite z-score
1 | C=CCN1C(=O)[C@]2(O[C@H](CCn3cc([C@H](O)c4ccccc4)nn3)[C@@H]([Si](C)(C)c3ccc(OC)cc3)[C@@H]2C)c2cc(N3C(=O)c4cccc5cccc3c45)ccc21 | 0.767 (inactive)
2 | C=CCC(OC(C)=O)[C@@H]1[C@@H](N(Cc2ccc(-c3ccccc3)cc2)C(=O)c2ccc(C)cc2)c2cc(OCCCO)ccc2N1C(=O)c1ccc2ccccc2c1 (some centres undefined) | -0.654 (inactive)
3 | C#CCN(C/C=C/c1ccccc1)[C@H](CO[Si](C)(C)C(C)(C)C)c1ccccc1 | 0.141 (inactive)
4 | CC(C)C[C@@H]1NC(=O)[C@H]2C[C@@H](C(=O)NCCCCCCNC(=O)CS)[C@@H](c3ccc(O)cc3)N2C1=O | 3.87 (inactive)
5 | COCCOC(=O)N1C(=O)[C@@]2(c3cc(C#CC4(O)CCCCCC4)ccc31)[C@H](C(=O)N1CCc3cc(OC)c(OC)cc3C1)[C@H]1C(=O)O[C@H](c3ccccc3)[C@H](c3ccccc3)N1[C@@H]2c1ccc(O)cc1 | 0.424 (inactive)
6 | CCOC(=O)C1=C(C(=O)OCC)N(S(=O)(=O)CC[Si](C)(C)C)[C@H](c2ccccc2)CC1 | -0.177 (inactive)
7 | COc1ccccc1CN1C(=O)c2ccccc2[C@](Cc2ccccc2I)(C(=O)NCCCN(C)C)[C@@H]1c1ccc(CO)cc1 | 0.287 (inactive)
8 | [N-]=[N+]=NCc1ccccc1C[C@]1(C(=O)N2CCCCC2)N=C(c2ccc(OCCCO)cc2)O[C@H]1c1ccccc1 | 0.404 (inactive)
9 | C=CCC(OC(C)=O)[C@@H]1[C@@H](N(Cc2ccc(-c3ccccc3)cc2)C(=O)c2ccc(-c3ccccc3)cc2)c2cc(OCCCO)ccc2N1C(=O)c1ccc2ccccc2n1 (some centres undefined) | -0.649 (inactive)

Tested on: XIP peptide (Xip251-270)
Assay: small-molecule binders of XIP peptide, primary screen, biochemical, small-molecule microarray, fluorescence 635/667 nm, 0.5 µg/mL protein (AID 1183)
Conditions: small-molecule microarray binding, fluorescence 635 nm; higher = more signal

Row | SMILES | composite z-score
10 | COc1cc2c(cc1O)C(c1ccc(CN3CCCC3)cc1)N(Cc1cccc(OC(F)(F)F)c1)CC2 (centres undefined) | 0.156
11 | Cc1c(NC(=O)/C(C#N)=C/c2ccc(Cl)cc2)c(=O)n(-c2ccccc2)n1C | 0.876
12 | COCCOC(=O)N1C(=O)[C@@]2(c3cc(C#CC4(O)CCCCCC4)ccc31)[C@H](c1ccccc1OCCO)N1[C@H](c3ccccc3)[C@H](c3ccccc3)OC(=O)[C@H]1[C@@H]2C(=O)N1CCCCCCC1 | 0.727
13 | CN1C(=O)[C@]2(CCS(=O)(=O)c3ccccc3)N=C(c3ccc(OCCCO)cc3)O[C@@H]2c2ccccc21 | 0.897
14 | CCOC(=O)C1=CC[C@@H](c2ccccc2)N(S(=O)(=O)C[Si](C)(C)C)[C@H]1c1ccccc1 | 0.704
15 | CCCCN1CC=CC23O[C@@H]4C=CCOC(=O)[C@@H]4[C@H]2C(=O)N(C(CO)C(C)C)[C@@H]3C1=O (some centres undefined) | -0.186
16 | [N-]=[N+]=NCc1ccccc1C[C@]1(C(=O)N2CCOCC2)N=C(c2ccc(OCCCO)cc2)O[C@H]1c1ccccc1CN=[N+]=[N-] | 0.733
17 | COCCOC(=O)N1C(=O)[C@@]2(c3cc(C#CC4(O)CCCCCC4)ccc31)[C@H](c1ccc(OCCO)cc1)N1[C@H](c3ccccc3)[C@H](c3ccccc3)OC(=O)[C@H]1[C@@H]2C(=O)N1CCCCCCC1 | 0.743
18 | COCCOC(=O)N1C(=O)[C@@]2(c3cc(C#Cc4ccc(OC)cc4)ccc31)[C@H](c1ccc(OCCO)cc1)N1[C@H](c3ccccc3)[C@H](c3ccccc3)OC(=O)[C@H]1[C@@H]2C(=O)N1CCCCCCC1 | 0.768
19 | Cc1ccc(S(=O)(=O)N2[C@@H](c3ccccc3)C(C(=O)O)=CC[C@H]2c2ccc(C#N)cc2)cc1 | 0.848
20 | COC(=O)Cn1c(C(=O)N(C)C)cc2c1C[C@H]1CN(C(=O)c3ccccc3)[C@@](Cc3ccc(OC)cc3)(C(=O)OC)[C@@H]21 | 0.59
21 | CCOC(=O)C1=C[C@@H](C(C)(C)C)N(S(=O)(=O)c2ccc(C)cc2)[C@H]1c1ccccc1Cl | 0.705
22 | Cc1c(-c2ccc(-c3ccc(Cl)c(Cl)c3)o2)nc(-c2ccccc2)c2c1CO[Si]2(C(C)C)C(C)C | 0.761
23 | N[C@@H](Cc1ccccc1)Cn1cc(C2(O)CCCCC2)nn1 | 0.0069
24 | COC(=O)c1c(CC[C@@H](CO)NC(=O)N[C@@H](Cc2ccccc2)Cn2cc(-c3cncn3C)nn2)oc(C(C)=O)c1C(=O)OC | 0.851
25 | C=C(COC)C(=O)CC[C@@H](OC(C)=O)c1ccc(OCCO)cc1 | 0.779
26 | CCOC(=O)C[C@H]1[C@H](OC(=O)Cc2ccc3c(c2)OCO3)[C@@H](NC(=O)c2ccccc2)c2cc(OCCCO)ccc2N1C(=O)Cc1ccc(OC)cc1 | 0.288
27 | COC(=O)[C@@]1(Cc2ccc(OC)cc2)[C@H]2c3cc(C(=O)N(C)C)n(Cc4ccsc4Br)c3C[C@H]2CN1C(=O)c1ccccc1 | 0.793

Row | SMILES | composite z-score
28 | CN(C)C(=O)[C@]1(Cc2ccccc2)N=C(c2ccc(OCCCO)cc2)O[C@@H]1c1ccccc1 | 0.851
29 | O=c1cccc(-c2ccccc2C(F)(F)F)o1 | -0.597
30 | COCCOC(=O)N1C(=O)[C@@]2(c3cc(C#CCCO)ccc31)[C@H](c1ccc(O)cc1)N1[C@H](c3ccccc3)[C@H](c3ccccc3)OC(=O)[C@H]1[C@@H]2C(=O)N1CCc2cc(OC)c(OC)cc2C1 | 0.786
31 | COCCCNC(=O)[C@@H]1c2ccccc2C(=O)N(Cc2cc(C(F)(F)F)cc(C(F)(F)F)c2)[C@H]1c1ccc(CO)cc1 | -0.903
32 | CN(C)C(=O)[C@]1(Cc2ccccc2CN=[N+]=[N-])N=C(c2ccc(OCCCO)cc2)O[C@@H]1c1ccccc1N=[N+]=[N-] | 0.624
33 | C=CC[C@@]12N=C(c3ccc(OCCCO)cc3)O[C@@H]1c1ccccc1N(Cc1ccccc1)C2=O | 0.797
34 | COCCOC(=O)N1C(=O)[C@@]2(c3cc(C#CC4(O)CCCCCC4)ccc31)[C@H](c1ccc(OCCO)cc1)N1[C@H](c3ccccc3)[C@H](c3ccccc3)OC(=O)[C@H]1[C@@H]2C(N)=O | 0.849
35 | O=C1O[C@H](c2ccccc2)[C@H](c2ccccc2)N2[C@H]1[C@@H](C(=O)N1CCN(c3ncccn3)CC1)[C@]1(C(=O)Nc3ccccc31)[C@H]2c1ccc(O)cc1 | 0.458
36 | C=CCN1C(=O)[C@]2(O[C@H](CCn3cc([C@H](O)c4ccccc4)nn3)[C@@H]([Si](C)(C)c3ccc(OC)cc3)[C@@H]2C)c2cc(N3C(=O)c4cccc5cccc3c45)ccc21 | 0.312
37 | C=CCC(OC(C)=O)[C@@H]1[C@@H](N(Cc2ccc(-c3ccccc3)cc2)C(=O)c2ccc(C)cc2)c2cc(OCCCO)ccc2N1C(=O)c1ccc2ccccc2c1 (some centres undefined) | -0.354
38 | C#CCN(C/C=C/c1ccccc1)[C@H](CO[Si](C)(C)C(C)(C)C)c1ccccc1 | 0.0247
39 | CC(C)C[C@@H]1NC(=O)[C@H]2C[C@@H](C(=O)NCCCCCCNC(=O)CS)[C@@H](c3ccc(O)cc3)N2C1=O | 0.409
40 | COCCOC(=O)N1C(=O)[C@@]2(c3cc(C#CC4(O)CCCCCC4)ccc31)[C@H](C(=O)N1CCc3cc(OC)c(OC)cc3C1)[C@H]1C(=O)O[C@H](c3ccccc3)[C@H](c3ccccc3)N1[C@@H]2c1ccc(O)cc1 | 0.762
41 | CCOC(=O)C1=C(C(=O)OCC)N(S(=O)(=O)CC[Si](C)(C)C)[C@H](c2ccccc2)CC1 | 0.201
42 | COc1ccccc1CN1C(=O)c2ccccc2[C@](Cc2ccccc2I)(C(=O)NCCCN(C)C)[C@@H]1c1ccc(CO)cc1 | 0.808
43 | [N-]=[N+]=NCc1ccccc1C[C@]1(C(=O)N2CCCCC2)N=C(c2ccc(OCCCO)cc2)O[C@H]1c1ccccc1 | 0.779
44 | C=CCC(OC(C)=O)[C@@H]1[C@@H](N(Cc2ccc(-c3ccccc3)cc2)C(=O)c2ccc(-c3ccccc3)cc2)c2cc(OCCCO)ccc2N1C(=O)c1ccc2ccccc2n1 (some centres undefined) | 0.119
